Assay outcomes deposited in PubChem by National Center for Advancing Translational Sciences (NCATS).
Rows were chosen to be rich in hits. Some 3.6% of all compounds tested hit in one or more screens of this group.
TDP43 rescue = rescues yeast growth from TDP-43 toxicity; TDP-43 expressing yeast growth rescue, BacTiter-Glo, 24 h; AID 652104; Potency, µM (titrated, usually from 46.1 µM), actives largely listed as activators; 410,000 tested, 1.8% active; note: nearly all actives have a fitted effect of over 50% in size
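Readout is BacTiter-Glo luminescence of cell growth, so inhibitors register as activators. TDP-43-expressing yeast at OD600=0.02 in galactose medium, after raffinose pregrowth to mid-log, were incubated with compound for 24 hr at 30 deg C.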
MmCpn inh = inhibitors of Methanococcus maripaludis chaperonin TRiC (MmCpn); purified Mm-Cpn ATPase, ADP Transcreener TR-FRET; Potency, µM (titrated, usually from 76.9 µM), most hits filed as inhibitors; 330,000 tested, 0.031% active; AID 504842; note: nearly all actives have a fitted effect of over 80% in size
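Purified archaeal chaperonin (25 nM final) was preincubated with compound for 10 min at 37°C, then ATP (10 uM final) was added for 30 min at 37°C in Tris pH 7.4/KCl/MgCl2/DTT buffer. ADP was quantified by HTRF Transcreener TR-FRET.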
Abeta rescue = restores growth of yeast expressing A-beta42 peptide; yeast expressing A-beta42, growth rescue, OD600, 48 h; response scale: 0% DMSO, 100% iron-clioquinol control; Potency, µM (titrated, usually from 46.1 µM), hits mostly activators; 410,000 tested, 0.063% active; AID 1347071; note: nearly all actives have a fitted effect of over 55% in size
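Growth rescue measured by 600 nm absorbance after 48 h yeast culture at 30 C with compound. Values normalized between DMSO and an equimolar ferric chloride plus clioquinol control.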
aSyn yeast inh = alpha-synuclein toxicity inhibition in yeast; Yeast expressing alpha-synuclein, growth rescue, BacTiter-Glo, 24 h; Potency, µM (titrated, usually from 46.1 µM), most hits filed as activators; 370,000 tested, 0.14% active; AID 652106; note: nearly all actives have a fitted effect of over 65% in size
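Readout is rescue of growth in alpha-synuclein-expressing yeast, so inhibitors of toxicity appear as activators. Growth after 24 hr at 30 deg C in galactose medium is quantified by luminescence.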
ClpP mod = qHTS Assay for Activators of ClpP | ATP-dependent Clp protease proteolytic subunit (Bacillus subtilis (strain 168)), P80244 | purified B. subtilis ClpP, FRET peptide cleavage, 20 min | Potency, µM (doses to about 57.5 µM) | 340,000 tested, 1.9% active | AID 651965, 2013; active = well fitted falling curve with a large enough effect; inconclusive = small, poorly fitted or top-dose-only effect; inactive = no such curve, though single readings can be large or run the other way; note: the source files actives as falling curves though it sought activators and does not explain the sign; nearly all actives have a fitted effect of over 65% in size
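FRET quenching reversal measured ClpP activation: 10 microg/mL B. subtilis ClpP at pH 8 with the FRET-FV decapeptide, read at 430 nm after 320 nm excitation. The 20-min minus 0-min signal was scaled between DMSO/no-enzyme wells and ADEP (5.8 microM final).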
FUS suppressor = FUS proteinopathy suppression in yeast; S. cerevisiae FUS-expressing, growth rescue, OD600, 24 h; Potency, µM (top dose mostly 76.6 µM), actives largely listed as activators; 390,000 tested, 0.24% active; AID 1347120; note: nearly all actives have a fitted effect of over 55% in size
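Toxicity suppression screen in FUS-yeast. Cells induced with 2% galactose, starting OD 0.005, treated 24hr at 30C with compounds at multiple final concentrations; growth by OD600.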
Hits are given with their value. Unless noted, calls come from the whole dose curve; as a rule, active = well fitted curve in the direction sought with a large enough effect; inconclusive = small, poorly fitted or top-dose-only effect, or another doubt; inactive = no such curve, though single readings can be large; an effect the other way counts as inactive or inconclusive.

Results for Cc1cccc(-n2c(SCC(=O)Nc3ncc(Cl)cc3Cl)nc3ccccc32)c1 ?
TDP43 rescue: inactive; MmCpn inh: inactive; Abeta rescue: inactive; aSyn yeast inh: inactive; ClpP mod: inactive; FUS suppressor: inconclusive

Results for Oc1ccc(Cl)cc1C1C=C(c2ccc3c(c2)OCO3)NC(c2ccc(C(F)(F)F)cc2)N1 (stereo not drawn) ?
aSyn yeast inh: inactive; ClpP mod: inactive

How did COc1ccc(S(=O)(=O)N(Cc2nc(-c3ccc(C)cc3)no2)C2CCCCC2)cc1 do in these assays?
TDP43 rescue: inactive; Abeta rescue: inactive; ClpP mod: inactive; FUS suppressor: inconclusive

Results for CCOC(=O)c1ccc(N2CN(CCc3ccccc3)CNC2=S)cc1 ?
TDP43 rescue: inactive; MmCpn inh: inactive; Abeta rescue: inactive; aSyn yeast inh: inactive; ClpP mod: inactive

Results for COc1cc(NC(=O)Cn2cnc3sc(C)c(S(=O)(=O)N4CCC(C)CC4)c3c2=O)cc(OC)c1OC ?
TDP43 rescue: inactive; Abeta rescue: inactive; ClpP mod: inactive; FUS suppressor: inactive

What do the screens show for `O=C(c1cccs1)N(Cc1ccco1)c1ccc(O)cc1`?
aSyn yeast inh: inactive; ClpP mod: inactive

Results for COc1cc(-c2nc(-c3ccccc3)c(-c3cccs3)[nH]2)cc(OC)c1O ?
TDP43 rescue: inconclusive; MmCpn inh: inactive; Abeta rescue: inactive; aSyn yeast inh: inactive; ClpP mod: 28.2µM; FUS suppressor: inactive

Results for Cc1cccc(N2CC(C(=O)Nc3nnc(SCc4ccccn4)s3)CC2=O)c1 (stereo not drawn) ?
TDP43 rescue: inactive; MmCpn inh: inactive; Abeta rescue: inactive; aSyn yeast inh: inactive; ClpP mod: inactive; FUS suppressor: 18µM

How did CCCCCn1cc2c(c1-c1ccccc1Br)c(=O)n(C)c(=O)n2C do in these assays?
TDP43 rescue: 17.8µM; Abeta rescue: inactive; ClpP mod: inactive; FUS suppressor: inactive

How did COCCNc1nc(Oc2cccc(NC(C)=O)c2)c2sc(-c3ccccc3)cc2n1 do in these assays?
TDP43 rescue: inactive; Abeta rescue: inactive; aSyn yeast inh: inactive; ClpP mod: inconclusive; FUS suppressor: inactive

What do the screens show for `Cc1cccc(NS(=O)(=O)c2ccc(C(C)(C)C)cc2)n1`?
TDP43 rescue: inactive; MmCpn inh: inconclusive; Abeta rescue: inactive; aSyn yeast inh: inactive; ClpP mod: inactive; FUS suppressor: inactive

What do the screens show for `CC(C)CC(=O)NC(=S)Nc1ccc(N2CCN(C(=O)c3cccs3)CC2)cc1`?
TDP43 rescue: 18µM; MmCpn inh: inactive; Abeta rescue: inactive; aSyn yeast inh: inactive; ClpP mod: inactive; FUS suppressor: inactive

What do the screens show for `Cc1cccc(OCCn2c(=O)n(C)c3ccccc32)c1`?
TDP43 rescue: inconclusive; MmCpn inh: inactive; Abeta rescue: inactive; aSyn yeast inh: 22µM; ClpP mod: inactive; FUS suppressor: inactive

What do the screens show for `Cc1c(NS(=O)(=O)c2ccccc2)cc(Cl)c(O)c1C`?
TDP43 rescue: 10µM; MmCpn inh: inactive; Abeta rescue: inactive; aSyn yeast inh: inactive; ClpP mod: inactive

Results for CCC(C)(C)n1nnnc1C(c1ccncc1)N1CCC(Cc2ccccc2)CC1 (stereo not drawn) ?
TDP43 rescue: inactive; MmCpn inh: inactive; Abeta rescue: inactive; aSyn yeast inh: inactive; ClpP mod: inactive; FUS suppressor: inactive

How did COc1cc(NC(=O)c2cc(C)on2)c(OC)cc1Cl do in these assays?
FUS suppressor: inactive

Results for CC(Oc1ccc(Cl)cc1Cl)C(=O)Nc1ccc(N2CCN(C)CC2)cc1 (stereo not drawn) ?
TDP43 rescue: inactive; MmCpn inh: inactive; Abeta rescue: inactive; aSyn yeast inh: inactive; ClpP mod: inactive; FUS suppressor: inactive

How did CCCCCCCCCCOC(=O)Cn1c(COc2ccccc2C)[n+](C)c2ccccc21 do in these assays?
MmCpn inh: inactive; Abeta rescue: inactive; aSyn yeast inh: inactive; FUS suppressor: 40µM

Results for O=c1[nH]c2cc3c(cc2cc1CN(CCc1ccccc1)Cc1nnnn1CC1CCCO1)OCO3 (stereo not drawn) ?
TDP43 rescue: inactive; MmCpn inh: inactive; Abeta rescue: inactive; aSyn yeast inh: inconclusive; ClpP mod: 25µM; FUS suppressor: inactive

What do the screens show for `COC(=O)C(NC(C)=O)(Nc1cc(C)ccn1)C(F)(F)F` (stereo not drawn)?
TDP43 rescue: inactive; MmCpn inh: inactive; Abeta rescue: inactive; aSyn yeast inh: inactive; FUS suppressor: inactive

Results for Cn1c(SCC(=O)Nc2ccccc2F)nc2c([nH]c3ccccc32)c1=O ?
TDP43 rescue: inactive; Abeta rescue: inactive; ClpP mod: inactive; FUS suppressor: inactive

Results for Cc1ccc(C)c2sc(NC(=O)c3ccc(S(=O)(=O)N4CCC(C)CC4)cc3)nc12 ?
TDP43 rescue: inactive; Abeta rescue: inactive; aSyn yeast inh: inactive; ClpP mod: inactive; FUS suppressor: inactive

How did Cc1ccc(C(=O)/C=C/Nc2ccccc2C(N)=O)o1 do in these assays?
TDP43 rescue: inactive; Abeta rescue: inactive; aSyn yeast inh: 11.2µM; ClpP mod: inconclusive; FUS suppressor: inactive

Results for Cc1csc(NC(=O)Cc2ccc(Br)cc2)n1 ?
TDP43 rescue: 10µM; MmCpn inh: inactive; Abeta rescue: inactive; aSyn yeast inh: inactive; ClpP mod: inactive; FUS suppressor: inactive

How did Cc1ccc(N(Cc2ccccc2)C(=O)c2cccc(S(=O)(=O)N3CC(C)OC(C)C3)c2)cc1 (stereo not drawn) do in these assays?
TDP43 rescue: inactive; MmCpn inh: inactive; Abeta rescue: inactive; aSyn yeast inh: inactive; FUS suppressor: 28µM

How did Cc1cccc(N2CCN(C(=O)c3c(C)oc4nc(C)nc(N5CCCC5)c34)CC2C)c1 (stereo not drawn) do in these assays?
TDP43 rescue: inactive; Abeta rescue: inactive; ClpP mod: inactive; FUS suppressor: inactive

What do the screens show for `Cc1ccc(O)c(C(=O)c2cnn(C(=O)COc3ccc(Cl)cc3)c2)c1`?
TDP43 rescue: inactive; MmCpn inh: inactive; Abeta rescue: inactive; aSyn yeast inh: inactive; ClpP mod: 16µM; FUS suppressor: inactive

How did CCCCn1c(NS(=O)(=O)c2ccc(C)cc2)c(S(=O)(=O)c2ccccc2)c2nc3ccccc3nc21 do in these assays?
TDP43 rescue: inactive; MmCpn inh: inactive; Abeta rescue: inactive; aSyn yeast inh: inactive; ClpP mod: 25µM

Results for COc1cc2c(cc1OC)/C(=C/c1ccc(Br)cc1)C(=O)OC2 ?
TDP43 rescue: 13µM; MmCpn inh: inactive; Abeta rescue: inactive; aSyn yeast inh: inactive; ClpP mod: inactive; FUS suppressor: inconclusive

What do the screens show for `CCOC(=O)CSc1nc2sc3c(c2c(=O)n1-c1ccc(OC)cc1)CC(C(C)C)OC3` (stereo not drawn)?
TDP43 rescue: inconclusive; Abeta rescue: inactive; ClpP mod: inactive; FUS suppressor: inactive
